Reference: PMC5540273 (PLoS ONE, 2017)

Assays:
Conditions in all cases: concentration: 1 μM, replicates: in singlicate; n = 1
[1] = tested on: T1, ERK8
T1 construct: gene MAPK15

[2] = tested on: ERN1
[3] = tested on: T2, FAK
T2 construct: gene PTK2

[4] = tested on: FER
[5] = tested on: FES
[6] = tested on: FGFR1
[7] = tested on: FGFR2
[8] = tested on: FGFR3
[9] = tested on: FGFR4
[10] = tested on: FGR
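Further: KINOMEscan kinase panel screen.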

Structure (SMILES) | %Inh [1] [%] | %Inh [2] [%] | %Inh [3] [%] | %Inh [4] [%] | %Inh [5] [%] | %Inh [6] [%] | %Inh [7] [%] | %Inh [8] [%] | %Inh [9] [%] | %Inh [10] [%]
Nc1ncnc2occ(-c3ccc4c(c3)CCN4C(=O)Cc3cc(F)ccc3F)c12 [GSK2645446] | 0 | 0 | 0 | 8 | 0 | 0 | 0 | 17 | 1 | 16
Cn1cncc1C(=O)NC1CCN(c2ccnc(Nc3ccc(F)cc3)n2)C1 (centres unmarked) [GSK1379717] | 0 | 0 | 0 | 0 | 0 | 0 | 0 | 7 | 1 | 22
Cc1cccc2c(-c3ccncn3)c(-c3ccc(F)cc3)nn12 [GW515532] | 100 | 1 | 0 | 8 | 0 | 15 | 0 | 0 | 0 | 1
CC[C@@H]1CO[C@H](C(=O)Nc2ccccc2)CN1c1cc(-c2ccc3c(N)n[nH]c3c2)nc(NC)n1 [GSK2376236] | 0 | 19 | 0 | 27 | 9 | 0 | 0 | 41 | 19 | 31
Nc1cccc(-c2ccc3c(N)n[nH]c3c2)n1 [GSK2192730] | 0 | 24 | 0 | 0 | 0 | 0 | 0 | 0 | 0 | 10
